Reference: PubChem BioAssay (NCATS)
Results filed as inconclusive are left out. The source made the active and inactive calls. Calls follow the shape of the dose curve; as a rule, active = well fitted curve in the direction sought with a large enough effect; inconclusive = small, poorly fitted or top-dose-only effect, or another doubt; inactive = no such curve, though single readings can be large; an effect the other way counts as inactive or inconclusive. *1 amine or outer side, *2 acyl side, *3 side chain or, on linkers, in order; H or OH if unused. Where a SMILES comes first, the peptide text is derived from it. [ ]: non-standard residue; d: D form. X5 = CC(CC(O[*:1])C(=O)[*:2])C(=O)O; NMeV = CN[CH](C(=O)O)C(C)C; NMeA = CN[CH](C)C(=O)O; βAla = NCCC(=O)O

Assays:
[1] = system: Zika virus NS2B-NS3 protease (linked construct); assay: Primary screen NINDS Rhodamine qHTS for Zika virus inhibitors (AID 1347160); also: nearly all actives have a fitted effect of over 55% in size
Summary of the method: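 Each compound, titrated, sat 15 min with 25 nM linked protease before 1.5 microM Rhodamine110 substrate went in. Fluorescence gain over the next 15 min, in pH 8.0 Tris with Tween 20, gave Hill-fitted curves.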

[2] = target: Calcium and integrin-binding protein 1 (Homo sapiens) (UniProt Q99828); assay: Primary qHTS for Identification of Calcium Integrin Binding Protein 1 (CIB1) Competitor (AID 1508620);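 also: GST tagged CIB1 binding a fluorescein labelled alphaIIb integrin peptide tracer; top concentration of the series differs between compounds; % is scaled to controls: 0 for no effect and ±100 for the full control effect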
Chain of Calcium and integrin-binding protein 1 (Homo sapiens) (Q99828 whole entry, looked up): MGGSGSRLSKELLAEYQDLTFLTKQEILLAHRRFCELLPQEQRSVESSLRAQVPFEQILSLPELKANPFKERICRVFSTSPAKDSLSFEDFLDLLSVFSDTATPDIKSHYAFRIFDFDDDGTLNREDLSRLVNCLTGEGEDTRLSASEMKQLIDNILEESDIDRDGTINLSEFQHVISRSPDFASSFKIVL
Summary of the method: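 Fluorescence polarization competition: CIB1-GST (1 uM final) preincubated with compound 15 min at room temperature, then FITC-labeled alphaIIb peptide (100 nM final) added for another 15 min. Polarization read at Ex 480/Em 540.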

[3] = target: Glutathione peroxidase 1 (Homo sapiens) (UniProt P07203); assay: Primary qHTS Assay for Inhibitors of Recombinant Selenoprotein Glutathione Peroxidase 1 (GPX1) (AID 1845191); also: nearly all actives have a fitted effect of over 65% in size; as to activity, negative = inhibition: % is scaled to controls: 0 for no effect and ±100 for the full control effect
Chain of Glutathione peroxidase 1 (Homo sapiens) (P07203 whole entry, looked up): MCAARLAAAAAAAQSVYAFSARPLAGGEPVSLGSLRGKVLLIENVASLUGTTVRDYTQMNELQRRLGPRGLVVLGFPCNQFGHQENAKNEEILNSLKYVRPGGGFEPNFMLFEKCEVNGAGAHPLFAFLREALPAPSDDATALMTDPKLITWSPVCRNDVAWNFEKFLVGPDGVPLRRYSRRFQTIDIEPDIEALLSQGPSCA
Summary of the method: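 GPX1 10 nM, GR 100 nM, GSH 1 mM, NADPH 0.5 mM, CHP 0.5 mM (final). 30-min cpd preincubation, RT. Ex340/Em450 read t=0, t=15 min.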

[4] = target: Luciferin 4-monooxygenase (Photinus pyralis) (UniProt P08659); assay: Primary firefly luciferase (FLuc) qHTS assay for identification of artifact compounds. (AID 1845220); conditions: outcome: dose series up to 54.1 µM unless noted; also: nearly all actives have a fitted effect of over 60% in size
Summary of the method: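 Reaction readout was CCD-imaged luminescence, taken 5 min after adding 10 nM purified firefly enzyme to compound-treated wells holding 10 uM luciferin and ATP in pH 7.6 buffer.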

[5] = system: Nanoluciferase (engineered Oplophorus gracilirostris luciferase); assay: Primary Nanoluciferase (NLuc) qHTS assay for identification of artifact compounds. (AID 1845222);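 also: NLuc secreted into diluted conditioned medium of S16 cells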
Summary of the method: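 Concentration-response data were obtained by luminescence after 5 min with Nano-Glo substrate at 1:100. The enzyme was diluted S16 NLuc-expressing cell medium, preincubated with compound for 15 min at RT. Curves were fitted with a 4-parameter Hill model.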

[6] = Primary redox qHTS assay for identification of artifact compounds. (AID 1845223);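 also: 0% = DMSO and 100% = reference compound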
Summary of the method: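 Redox-cycling detection via DTT (250 uM final) oxidation coupled to Amplex Red (25 uM)/HRP (250 mU/mL) in HBSS. 15 min preincubation plus 30 min after DTT, room temperature. Ex/Em 525/598 nm; 4-parameter Hill fit against DMSO and 10 uM DA3003.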

HaCat = assay: Cytotoxic Profiling of Annotated Libraries Using Quantitative High-Throughput Screening (AID 1296008); conditions: Five cell lines viability, CellTiter-Glo ATP luminescence, 48-72 h; max response: active compounds read low; also: nearly all actives have a fitted effect of over 60% in size; also: potency is read from the fitted curve at half-maximal effect
Summary of the method: (§1)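 Compounds were pin-transferred onto cells and incubated 48 or 72 hr at 37 degree Celsius, 95% humidity. CellTiter-Glo was added, plates sat 10 min at room temperature, then ATP-coupled luminescence was imaged as the viability read-out.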

NIH3T3 = assay: as above; conditions: Five cell lines viability, CellTiter-Glo ATP luminescence, 48-72 h; max response: active compounds read low
Summary of the method: as §1

CAOV3 = assay: Primary qHTS to identify gynecologic anti-cancer compounds using libraries of approved drugs and bioactive compounds (AID 1345084); conditions: Gynecologic cancer cell panel viability, ATPlite luminescence, 48 h; series mostly up to 57.5 µM; also: nearly all actives have a fitted effect of over 55% in size; also: potency is read from the fitted curve at half-maximal effect; as to activity change, negative = cytotoxicity: % is scaled to controls: 0 for no effect and ±100 for the full control effect
Summary of the method: (§2)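 Five-point cytotoxicity, 48 h drug exposure at 37 C, 5% CO2, on cells seeded 16 h beforehand. ATP content read by ATPlite luminescence.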

CASKI = assay: as above; conditions: Gynecologic cancer cell panel viability, ATPlite luminescence, 48 h; series mostly up to 57.5 µM
Summary of the method: as §2

Es-2 = assay: as above; conditions: Gynecologic cancer cell panel viability, ATPlite luminescence, 48 h; series mostly up to 57.5 µM
Summary of the method: as §2

Hek293T = assay: as above; conditions: Gynecologic cancer cell panel viability, ATPlite luminescence, 48 h, control line for the selectivity index; series mostly up to 57.5 µM
Summary of the method: as §2

JEG-3 = assay: as above; conditions: Gynecologic cancer cell panel viability, ATPlite luminescence, 48 h; series mostly up to 57.5 µM
Summary of the method: as §2

OV90 = assay: as above; conditions: Gynecologic cancer cell panel viability, ATPlite luminescence, 48 h; series mostly up to 57.5 µM
Summary of the method: as §2

PA-1 = assay: as above; conditions: Gynecologic cancer cell panel viability, ATPlite luminescence, 48 h; series mostly up to 57.5 µM
Summary of the method: as §2

[7] = target: Phospholipid hydroperoxide glutathione peroxidase GPX4 (Homo sapiens) (UniProt P36969); assay: Primary qHTS Assay for Inhibitors of Recombinant Selenoprotein Glutathione Peroxidase 4 (GPX4) (AID 1845192); also: % is scaled to controls: 0 for no effect and ±100 for the full control effect; nearly all actives have a fitted effect of over 65% in size
Chain of Phospholipid hydroperoxide glutathione peroxidase GPX4 (Homo sapiens) (P36969 whole entry, looked up): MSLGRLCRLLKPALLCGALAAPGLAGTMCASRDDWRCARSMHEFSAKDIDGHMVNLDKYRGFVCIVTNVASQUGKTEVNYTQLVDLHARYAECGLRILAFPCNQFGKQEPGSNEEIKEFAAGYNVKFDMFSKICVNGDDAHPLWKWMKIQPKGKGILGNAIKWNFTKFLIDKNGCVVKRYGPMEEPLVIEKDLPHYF
Summary of the method: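 qHTS, GR-coupled: GPX4 200 nM + cpd 30 min RT → GSH 1 mM, NADPH 0.5 mM, GR 100 nM → CHP 0.5 mM start; fluor 340/450 at t0 and t15 min; no-enzyme wells as control.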

[8] = Primary fluorescence-based thiol-reactive (MSTI) qHTS assay for identification of artifact compounds. (AID 1845221);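 also: thiol-reactive compounds lower the probe fluorescence signal; nearly all actives have a fitted effect of over 65% in size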
Summary of the method: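 Thiol-reactive compounds detected by quenching of 4 uM MSTI fluorescence (525/598 nm) after 1 h room-temperature dark incubation in PBS pH 7.4, 2% DMSO. qHTS titration; percent inhibition Hill-fitted against Acetyl-MSTI/MSTI controls.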

Tov-21-G = assay: Primary qHTS to identify gynecologic anti-cancer compounds using libraries of approved drugs and bioactive compounds (AID 1345084); conditions: Gynecologic cancer cell panel viability, ATPlite luminescence, 48 h; series mostly up to 57.5 µM; also: nearly all actives have a fitted effect of over 55% in size; also: potency is read from the fitted curve at half-maximal effect; as to activity change, negative = cytotoxicity: % is scaled to controls: 0 for no effect and ±100 for the full control effect
Summary of the method: as §2

Tov112D = assay: as above; conditions: Gynecologic cancer cell panel viability, ATPlite luminescence, 48 h; series mostly up to 57.5 µM
Summary of the method: as §2

C33A = assay: as above; conditions: Gynecologic cancer cell panel viability, ATPlite luminescence, 48 h; series mostly up to 57.5 µM
Summary of the method: as §2

CC[C@@H]1C[C@H]2CC[C@H](O2)[C@H](C)C(=O)O[C@@H](C)C[C@@H]2CC[C@@H](O2)[C@@H](C)C(=O)O[C@H](C)C[C@H]2CC[C@H](O2)[C@H](C)C(=O)O[C@@H](C)C[C@@H]2CC[C@@H](O2)[C@@H](C)C(=O)O1
inactive: Potency [1] | Potency [2] | Potency [3] | outcome [4] inactive [at 25.7 µM] | Potency [5] | Potency [6] | Potency (JEG-3)
active: Potency (HaCat) 485 nM | Potency (NIH3T3) 86.2 nM | Potency (CAOV3) 562 nM | Potency (CASKI) 501 nM | Potency (Es-2) 708 nM | Potency (Hek293T) 282 nM | Potency (OV90) 447 nM | Potency (PA-1) 398 nM

CC[C@@H](C)[C@H]1C(=O)O[C@H](C(C)C)C(=O)N(C)[C@@H](C(C)C)C(=O)O[C@H](C(C)C)C(=O)N(C)[C@@H](C(C)C)C(=O)O[C@H](C(C)C)C(=O)N1C
inactive: Potency [1] | Potency [2] | Potency [3] | Potency [7] | outcome [4] | Potency [8] | Potency [5] | Potency [6] | Potency (CASKI) | Potency (JEG-3)

CCOC(=O)c1ccc(-c2ccc(OC(=O)N(C)Cc3cccc(-c4ccncc4)c3)cc2)cc1
inactive: Potency [1] | Potency [2] | Potency [3] | Potency [7] | outcome [4] | Potency [8] | Potency [5] | Potency [6] | max response (HaCat) -8.03% | Potency (CAOV3) | Potency (CASKI) | Potency (Es-2) | Potency (Hek293T) | Potency (JEG-3) | Potency (OV90) | Potency (PA-1) | Potency (Tov-21-G) | Potency (Tov112D)

CCC(C)C1NC(=O)C2CCCN2C(=O)C(CC(C)C(=O)O)OC(=O)CCNC(=O)C(C)N(C)C(=O)C(C(C)C)N(C)C1=O (stereo not given) (cyclo([X5]PI[NMeV][NMeA][βAla]); configuration not given here)
inactive: Potency [1] | Potency [2] | Potency [3] | Potency [7] | outcome [4] | Potency [8] | Potency [5] | Potency [6] | max response (HaCat) 4.66% | max response (NIH3T3) 3.88% | Potency (C33A) | Potency (CAOV3) | Potency (CASKI) | Potency (Es-2) | Potency (Hek293T) | Potency (JEG-3) | Potency (OV90) | Potency (PA-1) | Potency (Tov-21-G) | Potency (Tov112D)

CCC1CC2CN3CCc4c([nH]c5ccccc45)C(C(=O)OC)(C2)C13 (stereo not given)
inactive: Potency [1] | Potency [2] | Potency [3] | Potency [7] | outcome [4] | Potency [5] | Potency [6] | max response (NIH3T3) -4.92% | Potency (C33A) | Potency (CAOV3) | Potency (CASKI) | Potency (Es-2) | Potency (Hek293T) | Potency (JEG-3) | Potency (OV90) | Potency (PA-1) | Potency (Tov-21-G) | Potency (Tov112D)

Cc1ccc(Cn2nc(C(=O)N[C@@H]3C(C)(C)[C@@H]4CC[C@@]3(C)C4)cc2-c2ccc(Cl)c(C)c2)cc1
inactive: Potency [1] | Potency [7] | outcome [4] | Potency [8] | Potency [5] | Potency [6] | max response (NIH3T3) -3.82% | Potency (C33A) | Potency (CASKI) | Potency (Es-2) | Potency (Hek293T) | Potency (JEG-3) | Potency (OV90) | Potency (PA-1) | Potency (Tov-21-G) | Potency (Tov112D)

C=C1C(=O)OC2/C=C(\COO)CC/C=C(\COC(C)=O)CC(OC(=O)C(C)CC)C12 (stereo not given)
inactive: Potency [1] | Potency [3] | Potency [7] | outcome [4] | Potency [8] | Potency [5] | Potency [6] | outcome (HaCat) | Potency (C33A) | Potency (CAOV3) | Potency (CASKI) | Potency (Es-2) | Potency (JEG-3) | Potency (PA-1) | Potency (Tov-21-G) | Potency (Tov112D)

CCCCOC(=O)c1ccnc2cc(C(OCCN3CCCCC3)c3ccccc3Cl)sc12 (stereo not given)
inactive: Potency [1] | Potency [2] | Potency [3] | Potency [7] | outcome [4] | Potency [5] | Potency [6] | outcome (HaCat) | max response (NIH3T3) -3.89% | Potency (C33A) | Potency (CAOV3) | Potency (CASKI) | Potency (Es-2) | Potency (Hek293T) | Potency (JEG-3) | Potency (OV90) | Potency (PA-1) | Potency (Tov-21-G) | Potency (Tov112D)

C[C@@H](CN1CCC2(CC1)C(=O)NCN2c1cccc(F)c1)NC(=O)c1ccc(Br)cc1
inactive: Potency [1] | Potency [2] | Potency [3] | Potency [7] | outcome [4] | Potency [8] | Potency [5] | Potency [6] | Potency (C33A) | Potency (CAOV3) | Potency (Es-2) | Potency (JEG-3) | Potency (OV90) | Potency (PA-1) | Potency (Tov-21-G)

CC[C@@H]1/C=C/C=C/C[C@H](C)C(O)[C@](C)(O)C(=O)[C@H](C)C(O)[C@H](C)C(=O)[C@H](C)[C@@H](O)[C@H](C)/C=C/C(=O)O[C@H]2[C@@H](C)[C@@H](CC1)O[C@]1(O[C@H](C[C@H](C)O)[C@H](C)CC1=O)[C@@H]2C (stereo not given in full)
inactive: Potency [1] | Potency [2] | Potency [3] | Potency [7] | outcome [4] inactive [at 11.6 µM] | activity change, negative = thiol reactive [8] -8.56% [at 11.5 µM] | activity, negative = inhibition [5] -0.681% [at 11.6 µM] | redox activity (% of DA3003) [6] 13.1% [at 11.5 µM] | max response (HaCat) -17.7% | max response (NIH3T3) -27% | activity change, negative = cytotoxicity (CAOV3) -25.5% [at 11.6 µM] | activity change, negative = cytotoxicity (CASKI) -1.41% [at 11.6 µM] | activity change, negative = cytotoxicity (Es-2) -1.68% [at 11.6 µM] | activity change, negative = cytotoxicity (JEG-3) 22.8% [at 11.6 µM] | activity change, negative = cytotoxicity (Tov-21-G) 25.5% [at 11.6 µM] | activity change, negative = cytotoxicity (Tov112D) -13.7% [at 11.6 µM]

C[C@H](Nc1ncnc2nc[nH]c12)c1nc2ccc(F)cc2c(=O)n1-c1ccccc1
inactive: Potency [1] | Potency [3] | Potency [7] | outcome [4] | Potency [8] | Potency [5] | Potency [6] | Potency (C33A) | Potency (CAOV3) | Potency (CASKI) | Potency (Es-2) | Potency (JEG-3) | Potency (OV90) | Potency (PA-1) | Potency (Tov-21-G) | Potency (Tov112D)
active: Potency (NIH3T3) 13000 nM
